Test systems include NCI-H23 lung; NCI-H226 lung; NCI-H322M lung; HOP-62 NSCLC; NCI-H460 lung; HOP-92 NSCLC; NCI-H522 lung; 786-0 renal; COLO 205 colon; DU-145 prostate; K-562 leukemia; MALME-3M melanoma; MDA-MB-231 breast; RXF 393 renal; SF-268 CNS; SF-295 CNS; SF-539 CNS; UACC-257 melanoma; M14 melanoma; A549/ATCC NSCLC.
Common to all, as to test: NCI-60 one-dose screen, 48 h (100 = growth as untreated, 0 = no growth, -100 = all killed)
What all share (settings): 10 µM unless noted

Growth data for 7 compounds are collected here from PubChem BioAssay (NCI).

SMILES strings stand for the structures. Values joined by “and” are separate entries in the source; they are usually repeats but may differ in a detail not shown here. Equal entries are not always repeated. This is part of a sample that, as a whole, favours compounds with a hit. Of some 83,000 tested, about 20% had one in any assay.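 Testing used 96-well plates and a 48-hour single-concentration exposure. Example: -40 means 40% of the starting cells died.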 Active and inactive are the calls of the source. Rule for the calls: active = growth percent below 10; inactive = the rest.

For the compound `CC(C)N=c1cc2n(-c3ccc(Cl)cc3)c3ccccc3nc-2cc1Nc1ccc(Cl)cc1`, the growth was -15.1% (active) and -62% (active) and -35.6% (active) with NCI-H23 lung; 35.8% (inactive) and 20.1% (inactive) and -21.7% (active) with NCI-H226 lung; 26.9% (inactive) and -13.2% (active) and -0.542% (active) in the assay on NCI-H322M lung; 55.8% (inactive) and 73.1% (inactive) and 42.9% (inactive) with HOP-62 NSCLC; 13.1% (inactive) and 13.2% (inactive) and -4.66% (active) in the assay with NCI-H460 lung; -2.5% (active) and -0.497% (active) in the assay with HOP-92 NSCLC. The growth in the assay on NCI-H522 lung is 9.58% (active) and -31.8% (active); with 786-0 renal, 24.7% (inactive) and 9.68% (active) and -18.8% (active); with COLO 205 colon, -7.57% (active) and -28.7% (active); in the assay on DU-145 prostate, 51.4% (inactive) and 15.5% (inactive); with K-562 leukemia, 14.5% (inactive) and -17.3% (active); with MALME-3M melanoma it was 5.85% (active) and -83.1% (active) and -46% (active). In addition, the growth in the assay on MDA-MB-231 breast was -0.451% (active) and 26% (inactive) and 10.6% (inactive); in the assay with RXF 393 renal, 8.99% (active) and -11.2% (active) and 12.3% (inactive); with SF-268 CNS, 45.5% (inactive) and 35.7% (inactive) and 31.2% (inactive); with SF-295 CNS it was 9.83% (active) and 19.6% (inactive) and -10.5% (active); in the assay on SF-539 CNS it was 72.8% (inactive) and 73.3% (inactive) and 59.1% (inactive); with UACC-257 melanoma, 28.3% (inactive) and 29.6% (inactive) and 7.9% (active). Moreover, the growth in the assay with M14 melanoma is -8.29% (active) and -34.4% (active) and -56.7% (active).
`CCCCOc1cc(C(=O)NCCN(CC)CC)c2ccccc2n1`: the growth with NCI-H23 lung was 88.7% (inactive) and 106% (inactive); with NCI-H226 lung, 94.5% (inactive) and 105% (inactive); in the assay on NCI-H322M lung, 100% (inactive) and 94.7% (inactive); in the assay with HOP-62 NSCLC, 99.4% (inactive) and 102% (inactive); with NCI-H460 lung, 110% (inactive) and 103% (inactive); with HOP-92 NSCLC it was 45.8% (inactive) and 51.7% (inactive). Also, the growth with NCI-H522 lung was 103% (inactive); in the assay on 786-0 renal, 90.6% (inactive) and 99.9% (inactive); in the assay on COLO 205 colon it was 89.6% (inactive) and 93.1% (inactive); in the assay on DU-145 prostate, 109% (inactive) and 106% (inactive); in the assay on K-562 leukemia it was 92.4% (inactive) and 104% (inactive); in the assay on MALME-3M melanoma it was 93% (inactive) and 106% (inactive). Moreover, the growth in the assay with MDA-MB-231 breast was 86.5% (inactive) and 96.9% (inactive); with RXF 393 renal, 80.7% (inactive) and 94% (inactive); in the assay on SF-268 CNS, 103% (inactive) and 101% (inactive); in the assay with SF-295 CNS, 92.5% (inactive) and 97.5% (inactive); in the assay with SF-539 CNS, 95.2% (inactive) and 106% (inactive); with UACC-257 melanoma it was 62.2% (inactive). The growth with M14 melanoma is 93.8% (inactive) and 105% (inactive).
For the compound `OC(CSc1ccccc1)CN1CCN(c2cccc(Cl)c2)CC1` (stereo not drawn), the growth is 104% (inactive) and 96.6% (inactive) in the assay on NCI-H23 lung; 91.4% (inactive) and 89.5% (inactive) in the assay on NCI-H226 lung; 108% (inactive) and 102% (inactive) with NCI-H322M lung; 107% (inactive) and 102% (inactive) with HOP-62 NSCLC; 114% (inactive) and 109% (inactive) in the assay with NCI-H460 lung; 82% (inactive) and 83.2% (inactive) with HOP-92 NSCLC. In addition, the growth is 104% (inactive) and 83.7% (inactive) in the assay with NCI-H522 lung; 101% (inactive) and 98.4% (inactive) in the assay with A549/ATCC NSCLC; 94.8% (inactive) and 105% (inactive) in the assay on 786-0 renal; 105% (inactive) and 99.9% (inactive) with COLO 205 colon; 116% (inactive) and 105% (inactive) with DU-145 prostate; 84% (inactive) and 97% (inactive) in the assay with K-562 leukemia. Besides, the growth in the assay with MDA-MB-231 breast was 96.6% (inactive) and 96.3% (inactive); in the assay with RXF 393 renal it was 106% (inactive) and 93.8% (inactive); in the assay with SF-268 CNS, 100% (inactive) and 99.1% (inactive); in the assay with SF-295 CNS, 110% (inactive) and 105% (inactive); in the assay with SF-539 CNS, 113% (inactive) and 105% (inactive); in the assay with UACC-257 melanoma, 93.6% (inactive) and 95% (inactive). The growth in the assay on M14 melanoma is 100% (inactive) and 93.8% (inactive).
In the case of `C=C1C(=O)O[C@H]2[C@H]1CC/C(COC(=O)NC1CCC(O)CC1)=C\CC[C@@]1(C)O[C@@H]21` (stereo partly drawn), the growth in the assay on NCI-H23 lung is 58.3% (inactive) and 50.6% (inactive); in the assay with NCI-H226 lung it was 85.5% (inactive) and 95% (inactive); with NCI-H322M lung, 105% (inactive) and 98.6% (inactive); with HOP-62 NSCLC, 97% (inactive) and 97.4% (inactive); with NCI-H460 lung it was 100% (inactive) and 96.7% (inactive); in the assay with HOP-92 NSCLC, 71.6% (inactive) and 54.6% (inactive). Also, the growth was -2.94% (active) and -11.8% (active) with NCI-H522 lung; 91.7% (inactive) and 87.8% (inactive) with A549/ATCC NSCLC; 103% (inactive) and 99.6% (inactive) in the assay with 786-0 renal; 44.9% (inactive) and 41.7% (inactive) in the assay with COLO 205 colon; 38.7% (inactive) and 28.8% (inactive) in the assay on DU-145 prostate; 72.6% (inactive) and 64.5% (inactive) with MALME-3M melanoma. For the same compound, the growth in the assay with MDA-MB-231 breast was 60.8% (inactive) and 62.4% (inactive); in the assay on RXF 393 renal, 54% (inactive) and 53.2% (inactive); with SF-268 CNS, 93.2% (inactive) and 91.5% (inactive); in the assay with SF-295 CNS it was 96.6% (inactive) and 95.7% (inactive); in the assay on SF-539 CNS, 71.9% (inactive) and 63.2% (inactive); in the assay with UACC-257 melanoma, 65.6% (inactive) and 69.1% (inactive). Also, the growth with M14 melanoma is 85.4% (inactive) and 71.4% (inactive).
As for `COc1ccc(S(=O)(=O)N2CCOCC2)cc1NC(=O)c1[nH]c(C)c2c1CCCCC2=O`, the growth in the assay on NCI-H23 lung is 104% (inactive) and 59% (inactive); in the assay on NCI-H226 lung, 104% (inactive) and 62% (inactive); in the assay on NCI-H322M lung, 105% (inactive) and 64.6% (inactive); in the assay on HOP-62 NSCLC it was 109% (inactive) and 33.8% (inactive); in the assay on NCI-H460 lung, 103% (inactive) and 75.9% (inactive); in the assay with NCI-H522 lung it was 100% (inactive) and 40.9% (inactive). For the same compound, the growth in the assay on A549/ATCC NSCLC was 97.2% (inactive) and 61.7% (inactive); with 786-0 renal, 107% (inactive) and 93.4% (inactive); in the assay on COLO 205 colon, 113% (inactive) and 34.8% (inactive); in the assay on DU-145 prostate, 107% (inactive) and 81.5% (inactive); in the assay with K-562 leukemia, 105% (inactive) and 46.1% (inactive); with MALME-3M melanoma, 103% (inactive) and 53.9% (inactive). Moreover, the growth is 110% (inactive) and 44.6% (inactive) in the assay with MDA-MB-231 breast; 109% (inactive) and 37.7% (inactive) with RXF 393 renal; 98.5% (inactive) and 72.1% (inactive) in the assay on SF-268 CNS; 100% (inactive) and 60.7% (inactive) with SF-295 CNS; 95.4% (inactive) and 43.6% (inactive) with SF-539 CNS; 101% (inactive) and 58.7% (inactive) with UACC-257 melanoma. Further, in the assay with M14 melanoma, the growth was 109% (inactive) and 102% (inactive).
Regarding `O=C(Cc1cccc2ccccc12)N/N=C/c1ccc2c(c1)CCC2`, the growth is 88.5% (inactive) in the assay on NCI-H23 lung; 97.3% (inactive) with NCI-H226 lung; 84.3% (inactive) in the assay with NCI-H322M lung; 67.1% (inactive) in the assay on HOP-62 NSCLC; 81.5% (inactive) in the assay on NCI-H460 lung; 92.9% (inactive) with HOP-92 NSCLC. Besides, the growth in the assay on NCI-H522 lung is 23.5% (inactive); in the assay with A549/ATCC NSCLC, 65.8% (inactive); in the assay on 786-0 renal, 88% (inactive); with COLO 205 colon, 82% (inactive); in the assay on DU-145 prostate, 96.6% (inactive); in the assay with K-562 leukemia it was 17.3% (inactive). For the same compound, the growth is 63.6% (inactive) with MALME-3M melanoma; 75% (inactive) with MDA-MB-231 breast; 86% (inactive) with RXF 393 renal; 82.3% (inactive) in the assay with SF-268 CNS; 83% (inactive) with SF-539 CNS; 87.3% (inactive) in the assay on UACC-257 melanoma. For the same compound, the growth with M14 melanoma is 77.9% (inactive).
`O=C(CN1CCN(c2cc3c(cc2F)c(=O)c(C(=O)O)cn3C2CC2)CC1)Nc1ccc(Cl)cc1`: the growth is 94.5% (inactive) and 87.5% (inactive) in the assay with NCI-H23 lung; 80.1% (inactive) and 96.7% (inactive) in the assay on NCI-H226 lung; 53.8% (inactive) and 56% (inactive) in the assay with NCI-H322M lung; 71.7% (inactive) and 100% (inactive) in the assay with HOP-62 NSCLC; 88% (inactive) and 90.1% (inactive) in the assay on NCI-H460 lung; -13.7% (active) and 83.5% (inactive) in the assay with NCI-H522 lung. Besides, the growth with A549/ATCC NSCLC was 69.2% (inactive) and 86.8% (inactive); with 786-0 renal, 70.1% (inactive) and 83.8% (inactive); in the assay on COLO 205 colon, 99.9% (inactive) and 109% (inactive); with DU-145 prostate, 99.1% (inactive) and 103% (inactive); with K-562 leukemia it was 68.1% (inactive) and 67.9% (inactive); in the assay on MALME-3M melanoma, 91.8% (inactive) and 91.1% (inactive). Besides, the growth in the assay with MDA-MB-231 breast was 60.2% (inactive) and 70.1% (inactive); in the assay with RXF 393 renal it was 74.7% (inactive) and 84.3% (inactive); with SF-268 CNS it was 91.2% (inactive) and 92.5% (inactive); in the assay with SF-295 CNS, 87.9% (inactive) and 96.6% (inactive); in the assay with SF-539 CNS it was 86.9% (inactive) and 85.6% (inactive); in the assay on UACC-257 melanoma, 57% (inactive) and 88.4% (inactive). For the same compound, in the assay with M14 melanoma, the growth is 81.8% (inactive) and 92% (inactive).
